Like-named read-outs stand apart in the source and are kept apart here.
Experiments:
Design in all cases: species or system human, MV4-11 + K-562 + COLO205 + SK-N-BE2 + OVCAR-8
[1] = test system: ADRBK1; details: read-out: apparent Kd; compound concentrations: 100 nM and 1000 nM (sheet 'Samples'), CATDS: 7.1088636568514996E-2; n = 1
[2] = test system: FLT3; details: read-out: apparent Kd; compound concentrations: 100 nM and 1000 nM (sheet 'Samples'), CATDS: 0.11498835622255001; n = 1
[3] = test system: FRK; details: read-out: apparent Kd; compound concentrations: 100 nM and 1000 nM (sheet 'Samples'), CATDS: 9.2307505689948E-2; n = 1
[4] = test system: MAP2K5; details: read-out: apparent Kd; compound concentrations: 100 nM and 1000 nM (sheet 'Samples'), CATDS: 0.380124521697633; n = 1
[5] = test system: PDGFRB; details: read-out: apparent Kd; compound concentrations: 100 nM and 1000 nM (sheet 'Samples'), CATDS: 7.8407173450410803E-2; n = 1
[6] = test system: PRKCZ; details: read-out: apparent Kd; compound concentrations: 100 nM and 1000 nM (sheet 'Samples'), CATDS: 7.7148514104913996E-2; n = 1
[7] = test system: PTK6; details: read-out: apparent Kd; compound concentrations: 100 nM and 1000 nM (sheet 'Samples'), CATDS: 7.5013295148623801E-2; n = 1
[8] = test system: RIPK2; details: read-out: apparent Kd; compound concentrations: 100 nM and 1000 nM (sheet 'Samples'), CATDS: 9.6327273582125797E-2; n = 1
[9] = test system: RIPK3; details: read-out: apparent Kd; compound concentrations: 100 nM and 1000 nM (sheet 'Samples'), CATDS: 0.614198823590974; n = 1
[10] = test system: ZAK; details: read-out: apparent Kd; compound concentrations: 100 nM and 1000 nM (sheet 'Samples'), CATDS: 7.8640349215909094E-2; n = 1
[11] = test system: AKT1; details: read-out: apparent Kd, compound concentrations: 100 nM and 1000 nM (sheet 'Samples'), n = 1
[12] = test system: CSNK1D; details: read-out: apparent Kd, compound concentrations: 100 nM and 1000 nM (sheet 'Samples'), n = 1
[13] = test system: CSNK1E; details: read-out: apparent Kd, compound concentrations: 100 nM and 1000 nM (sheet 'Samples'), n = 1
[14] = test system: GSK3A; details: read-out: apparent Kd, n = 1
[15] = test system: RIOK2; details: read-out: apparent Kd, compound concentrations: 100 nM and 1000 nM (sheet 'Samples'), n = 1
[16] = test system: AKT2; details: read-out: apparent Kd, n = 1
[17] = test system: CDK16; details: read-out: apparent Kd; compound concentrations:100 nM and 1000 nM (sheet 'Samples'); n = 1
[18] = test system: CDK17; details: read-out: apparent Kd; compound concentrations:100 nM and 1000 nM (sheet 'Samples'); n = 1
[19] = test system: CDKL5; details: read-out: apparent Kd, n = 1
[20] = test system: T1, DJA1; details: read-out: apparent Kd; compound concentrations:100 nM and 1000 nM (sheet 'Samples'); n = 1
T1 construct: gene DNAJA1

[21] = test system: GSK3B; details: read-out: apparent Kd; compound concentrations:100 nM and 1000 nM (sheet 'Samples'); n = 1
[22] = test system: JAK2; details: read-out: apparent Kd; compound concentrations:100 nM and 1000 nM (sheet 'Samples'); n = 1
[23] = test system: MAPK14; details: read-out: apparent Kd; compound concentrations:100 nM and 1000 nM (sheet 'Samples'); n = 1
[24] = test system: PIK3CA; details: read-out: apparent Kd; compound concentrations:100 nM and 1000 nM (sheet 'Samples'); n = 1
[25] = test system: PIK3CD; details: read-out: apparent Kd; compound concentrations:100 nM and 1000 nM (sheet 'Samples'); n = 1
[26] = test system: RPS6KA6; details: read-out: apparent Kd; compound concentrations:100 nM and 1000 nM (sheet 'Samples'); n = 1
[27] = test system: CDK10; details: read-out: apparent Kd; compound concentrations: 100 nM and 1000 nM (sheet 'Samples'), CATDS: 0.51704029448555699; n = 1
[28] = test system: CDK6; details: read-out: apparent Kd; compound concentrations: 100 nM and 1000 nM (sheet 'Samples'), CATDS: 0.20931890266427899; n = 1
[29] = test system: AGPS; details: read-out: apparent Kd; compound concentrations: 100 nM and 1000 nM (sheet 'Samples'), CATDS: 7.5383402334255403E-2; n = 1
[30] = test system: CDK9; details: read-out: apparent Kd; compound concentrations: 100 nM and 1000 nM (sheet 'Samples'), CATDS: 8.3924043652499697E-2; n = 1
[31] = test system: CSNK1A1; details: read-out: apparent Kd; compound concentrations: 100 nM and 1000 nM (sheet 'Samples'), CATDS: 8.0672688589635194E-2; n = 1
[32] = test system: RAB14; details: read-out: apparent Kd; compound concentrations: 100 nM and 1000 nM (sheet 'Samples'), CATDS: 7.5249376612815694E-2; n = 1
[33] = test system: STK26; details: read-out: apparent Kd; compound concentrations: 100 nM and 1000 nM (sheet 'Samples'), CATDS: 8.25311561999897E-2; n = 1
[34] = compound concentrations:100 nM and 1000 nM (sheet 'Samples')

CNC(=O)c1ccc2c(c1)ncn2-c1ccc(CC(=O)OC(C)(C)C)cc1 [GSK840]
potency estimated from few doses [1]: 2020 nM | potency estimated from few doses [2]: 469 nM | potency estimated from few doses [3]: 857 nM | potency estimated from few doses [4]: 12.1 nM | potency estimated from few doses [5]: 1420 nM | potency estimated from few doses [6]: 1500 nM | potency estimated from few doses [7]: 1650 nM | potency estimated from few doses [8]: 759 nM | potency estimated from few doses [9]: 4.67 nM | potency estimated from few doses [10]: 1400 nM

Clc1ccc(CNc2nccc(-c3cnn4ncccc34)n2)cc1 [GW781673X]
potency estimated from few doses ([11]; CATDS: 0.20624871442291401): 1400 nM | potency estimated from few doses ([12]; CATDS: 0.21502598337996101): 1290 nM | potency estimated from few doses ([13]; CATDS: 0.16970430448232399): 2140 nM | potency estimated from few doses ([14]; compound concentrations: 100 nM and 1000 nM (sheet 'Samples'), CATDS: 0.23143029559655601): 1130 nM | potency estimated from few doses ([15]; CATDS: 0.18913150983507701): 1670 nM

CN1CCC(C(=O)Nc2n[nH]c3nnc(-c4ccccc4)cc23)CC1.Cl [SB-678557-A]
potency estimated from few doses [16, 34]: 2390 nM | potency estimated from few doses [17]: 1070 nM | potency estimated from few doses [18]: 1910 nM | potency estimated from few doses [19, 34]: 75.2 nM | potency estimated from few doses [20]: 1840 nM | potency estimated from few doses [14, 34]: 3.32 nM | potency estimated from few doses [21]: 8.23 nM | potency estimated from few doses [22]: 721 nM | potency estimated from few doses [23]: 1690 nM | potency estimated from few doses [24]: 183 nM | potency estimated from few doses [25]: 173 nM | potency estimated from few doses [26]: 1150 nM

Cc1cc(Cl)cc2c1NC(=O)C2=NNc1ccc(S(N)(=O)=O)cc1 [GW279320X]
potency estimated from few doses ([11]; CATDS: 0.213173393679812): 1720 nM | potency estimated from few doses ([16]; compound concentrations: 100 nM and 1000 nM (sheet 'Samples'), CATDS: 0.21750959040308801): 1630 nM | potency estimated from few doses [27]: 316 nM | potency estimated from few doses [28]: 1810 nM

c1cnn2ncc(-c3ccnc(NCCCN4CCOCC4)n3)c2c1 [GW683109X]
potency estimated from few doses [29]: 2080 nM | potency estimated from few doses [30]: 1290 nM | potency estimated from few doses ([19]; compound concentrations: 100 nM and 1000 nM (sheet 'Samples'), CATDS: 0.33786107354204697): 40.1 nM | potency estimated from few doses [31]: 1530 nM | potency estimated from few doses ([12]; CATDS: 0.220619974671908): 82.2 nM | potency estimated from few doses ([13]; CATDS: 0.1850261885326): 118 nM | potency estimated from few doses [32]: 2100 nM | potency estimated from few doses ([15]; CATDS: 0.19530203573374799): 105 nM | potency estimated from few doses [33]: 1390 nM

— paper PMC11062922 (Nature Chemical Biology, 2023)
